Assay [1] deals with Lysosomal acid glucosylceramidase (Homo sapiens) (UniProt P04062). Description: Glucocerebrosidase-p2 (AID 348; in the data active = potency below about 10 µM; also: potency is read from the fitted curve at half-maximal effect). As to conditions: purified GBA, blue fluorogenic substrate, 40 min. In outline:
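Normal human glucocerebrosidase (0.2 nM) with blue fluorogenic substrate (80 uM final) in citrate/phosphate pH 5.9 with 10mM sodium taurocholate, 0.01% tween-20; 40 min RT, NaOH/glycine stop; fluorescence Ex 365/Em 440; AC50 from a titration from 0.6 nM upwards.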

Assay [2] in a line: AP1 Signaling Pathway (AID 357; active = well fitted curve in either direction with a large enough effect, not every such curve was filed as active;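 also: ME-180 reporter cells stimulated with EGF at its EC50 level; % is scaled to controls: 0 for no effect and ±100 for the full control effect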). Conditions: ME-180 (cervical carcinoma) AP-1-bla reporter, EGF-induced, beta-lactamase ratio, 5 h; at 7.69 µM (top of the series) unless noted. Put shortly:
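Modulation of EGF-driven AP-1 transcription was assessed with a beta-lactamase reporter in ME-180 cells. Compound and EC50 EGF were co-incubated 5 hours at 37 °C before 2.5-hour CCF4 loading at room temperature and dual-emission reading.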

Assay [3] concerns the target Cytochrome P450 1A2 (Homo sapiens) (UniProt P05177). Description: p450-cyp1a2 (AID 410; calls by dose curve; also: potency is read from the fitted curve at half-maximal effect). Put shortly: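 O-Demethylation of luciferin 6' methyl ether by human CYP1A2 is monitored as luciferase luminescence. Substrate sits at Km (100uM); enzyme is 20nM. Values are scaled to 57 uM furafylline as maximal inhibition.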
A short description of assay [4]: NFAT Signaling Pathway (AID 444; active = well fitted curve in either direction with a large enough effect, not every such curve was filed as active;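 also: carbachol stimulus at about its EC50 of 1 µM final; % is scaled to controls: 0 for no effect and ±100 for the full control effect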). As to conditions: Jurkat NFAT-bla M1, carbachol, beta-lactamase ratio, 5 h; at 7.69 µM (top of the series) unless noted. Put shortly:
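Read-out: CCF4 FRET ratio (460 nm/530 nm) after 1 h RT dye loading, used for %activity and AC50 from titration series. Cells: Jurkat NFAT-β-lactamase/M1 line, treated with compound plus 1 uM carbachol for 5 h, 37 °C.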

Assay [5] is described as follows: Stat Signaling Pathway (AID 446; active = well fitted curve in either direction with a large enough effect, not every such curve was filed as active;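 also: ME-180 cervical cancer cells given 40 pM IL-6 alongside compound; SIE-controlled beta-lactamase reporter measured as 460/530 nm FRET emission ratio; % is scaled to controls: 0 for no effect and ±100 for the full control effect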). Put shortly:
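Emission at 460 and 530 nm (excitation 405 nm) reports SIE-controlled beta-lactamase in ME-180 cells. Cells received compound with 40 pM IL-6 for 5 hrs at 37 C; data scaled between 300 pM IL-6 and 125 nM JAK-inhibitor controls.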

Assay [6] has as its target Glucocorticoid receptor (Homo sapiens) (UniProt P04150). The assay can be described thus: GR-GFP Redistribution (AID 450;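 active = compounds whose dose series gives a full or clear partial fitted curve of increased nuclear translocation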; also: potency is read from the fitted curve at half-maximal effect). As to conditions: U2OS GR-GFP nuclear translocation, laser cytometry, 2 h.
Assay [7] has the same target. Description: GR-EFC Redistribution (AID 451; calls by dose curve; also: potency is read from the fitted curve at half-maximal effect). Conditions: CHO-K1 GR-EFC translocation, beta-gal luminescence, 2 h. Put shortly: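 Translocation of GR-ED fusion to nuclear EA restores b-gal, read by luminescence after 1 h room-temperature detection. Engineered CHO-K1 biosensor cells, 1,000/well, exposed 2 h at 37 C to titrations up to 46 uM final.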
In assay [8] the target is 3',5'-cyclic-AMP phosphodiesterase 4B (Homo sapiens) (UniProt Q07343). The assay can be described thus: qHTS Assay for Inhibitors of PDE-IV (AID 607; active = well fitted activation curve with a large enough effect in the main read-out, with a control signal flat, not every such curve was filed as active; also: % of control where 0% means no effect). In outline:
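The readout is membrane depolarisation from a cAMP-sensing CNG channel, detected with a potential dye at ex 535/em 590. Cells were HEK293-derived (endogenous PDE-IV) at 1000 cells/well, titrated up to 22.9 uM final.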

For assay [9], the target named is Cytochrome P450 3A4 (Homo sapiens) (UniProt P08684). The assay can be described thus: qHTS Assay for Activators of Cytochrome P450 3A4 (AID 885). Also: nearly all actives have a fitted effect of over 65% in size. Put shortly: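 Activators are scored by enhanced luminescence from CYP3A4 conversion of luciferin-PPXE (25uM, equal to KM) to luciferin, after 60 min at RT with an NADPH-regenerating system.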
On the technique in general: In qHTS, concentration-response curves come from the screen itself.

Assay [10] concerns the target Cytochrome P450 2C19 (Homo sapiens) (UniProt P33261). Description: qHTS Assay for Inhibitors and Substrates of Cytochrome P450 2C19 (AID 899). Also: potency is read from the fitted curve at half-maximal effect; nearly all actives have a fitted effect of over 60% in size. In outline: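 Reactions contain 5nM enzyme, 10uM Luciferin-H EGE (KM) and 50mM KPO4; compound preincubates 10 min at 37C, NADPH regeneration starts turnover for 60 min. Luminescence after detection reagent gives activity.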
For assay [11], the target named is Dual specificity protein kinase CLK4 (Homo sapiens) (UniProt Q9HAZ1). Description: qHTS Assay for Inhibitors of CDC-like Kinase 4 (Kinase-Glo Assay) (AID 1770). Also: nearly all actives have a fitted effect of over 65% in size. Also: potency is read from the fitted curve at half-maximal effect. Put shortly:
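Clk4 25 nM, RS peptide 100 uM, ATP 1 uM, pH 7.5 Tris, 10 mM MgCl2, 2.5 mM DTT; 4.5 h RT; ATP depletion read by Kinase-Glo luminescence.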

Assay [12] shares this target. Description: qHTS Assay for Inhibitors of CDC-like Kinase 4 (ADP-Glo Assay) (AID 1771). Also: nearly all actives have a fitted effect of over 70% in size. Also: potency is read from the fitted curve at half-maximal effect. In outline: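 Compounds are pin-transferred onto substrate mix (100 uM RS peptide, 1 uM ATP), then 25 nM Clk4 is added. After 1 hr at room temperature, ADP-Glo reagent runs 45 min, detection reagent 30 min, then luminescence is read.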
The target is the same in assay [13]. Description: qHTS Assay for Inhibitors of CDC-like Kinase 4 (ADP-FP Assay) (AID 1795). Also: nearly all actives have a fitted effect of over 60% in size. Also: potency is read from the fitted curve at half-maximal effect. In outline:
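Kinase activity was followed as ADP output, converted from fluorescence polarization with a calibration curve. Reactions ran one hour at low ATP (1 uM) with RS peptide substrate.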

Assay [14] addresses Ubiquitin carboxyl-terminal hydrolase 1 (Homo sapiens) (UniProt O94782). Description: Inhibitors of USP1/UAF1: Pilot qHTS (AID 504865).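 Also: rhodamine fluorescence freed from ubiquitin-rhodamine substrate followed over time; top concentration of the series differs between compounds; % is scaled to controls: 0 for no effect and ±100 for the full control effect; nearly all actives have a fitted effect of over 35% in size.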 Put shortly:
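Enzyme-free wells gave the negative control, while test wells held 1nM USP1/UAF1 preincubated with compound for 15 min at room temperature. Ub-Rho at 150nM final started the reaction, and fluorescence at 480/540 nm was recorded kinetically.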

Assay [15] has as its target Rap guanine nucleotide exchange factor 3 (Homo sapiens) (UniProt O95398). Description: Confirmatory qHTS for antagonist of cAMP-regulated guanine nucleotide exchange factor 3 (EPAC1) (AID 1645880).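 Also: plate controls were DMSO only for no effect and full effect of the ATA control for full effect; nearly all actives have a fitted effect of over 55% in size.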 Conditions: EPAC1 Rap1B-BODIPY-GDP exchange, fluorescence; activity, negative = inhibition: at 115 µM (top of the series). Put shortly: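 Released BODIPY-GDP fluoresces less than Rap1-bound BODIPY-GDP; the signal is followed at 480/540 nm at 5-min intervals over 30 min, after 5 min at room temperature. Reactions contain 100 nM EPAC1, 250 nM RAP1B-BODIPY-GDP and 50 uM GDP; results are normalized to ATA and DMSO.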

Assay [16] has the same target. The assay can be described thus: Confirmatory qHTS for agonist of cAMP-regulated guanine nucleotide exchange factor 3 (EPAC1) (AID 1645881).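 Also: EPAC1 catalysed release of BODIPY-GDP from Rap1B seen as fluorescence loss; 100% = effect of cAMP agonist control; nearly all actives have a fitted effect of over 75% in size.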
The target in assay [17] is Rap guanine nucleotide exchange factor 4 (Homo sapiens) (UniProt Q8WZA2). Description: Confirmatory qHTS for agonist of cAMP-regulated guanine nucleotide exchange factor 4 (EPAC2) (AID 1645884).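 Also: nucleotide exchange releases bodipy-GDP from Rap1 and this lowers its fluorescence; % is scaled to controls: 0 for no effect and ±100 for the full control effect; nearly all actives have a fitted effect of over 65% in size.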
For assay [18] the target is unchanged. Description: Confirmatory qHTS for antagonist of cAMP-regulated guanine nucleotide exchange factor 4 (EPAC2) (AID 1645885). Also: nearly all actives have a fitted effect of over 25% in size. Also: potency is read from the fitted curve at half-maximal effect.
Assay [19] deals with Rap guanine nucleotide exchange factor 3 (Homo sapiens) (UniProt O95398). Description: Counterscreen qHTS for agonist of cAMP-regulated guanine nucleotide exchange factor 3 (EPAC1) (AID 1645889). Also: % of control where 0% means no effect; nearly all actives have a fitted effect of over 40% in size. In outline:
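Rap1B-BODIPY-GDP 250 nM + GDP 50 uM; cpds 7-pt, final 9.74 nM–152 uM (activator mode) or from 7.32 nM upwards (inhibitor mode); RT; FI 480/540 nm at 5 and 30 min, then ± cAMP, reread.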
(In general: The purpose of a counterscreen is to sort out artefacts and off-target activity.)

The target of assay [20] is Mitogen-activated protein kinase 10 (Mus musculus) (UniProt Q61831). The assay can be described thus: JNK3 AlphaScreen Assay (AID 530; active = well fitted curve in either direction with a large enough effect, not every such curve was filed as active;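 also: kinase came from lysate of stimulated human HepG2 cells; signal reports phosphorylation of biotinylated GST-cJun 1-79 at Ser73 with 10 µM ATP; % is scaled to controls: 0 for no effect and ±100 for the full control effect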). Put shortly: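 qHTS titrations with 15 min compound pre-incubation before adding ATP (10 uM final). Read-out: AlphaScreen of Ser73-phosphorylated biotin-GST-cJun using HepG2 lysate JNK3 activated by IL-1β and TNFα.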
(In general: In Alpha technology, singlet oxygen from a donor bead excites a nearby acceptor bead.)

Assay [21] addresses Cytochrome P450 3A4 (Homo sapiens) (UniProt P08684). The assay can be described thus: qHTS Assay for Inhibitors and Substrates of Cytochrome P450 3A4 (AID 884). Also: potency is read from the fitted curve at half-maximal effect; nearly all actives have a fitted effect of over 50% in size. In outline:
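Luminescent readout of luciferin produced by CYP3A4 (20 nM) dealkylation of Luciferin-PPXE, 25 uM (its KM). NADPH-driven reaction ran 60 min at RT after 10 min compound preincubation; data scaled to 57 uM ketoconazole as 100% inhibition.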

Assay [22] addresses Cytochrome P450 2D6 (Homo sapiens) (UniProt P10635). Description: qHTS Assay for Inhibitors and Substrates of Cytochrome P450 2D6 (AID 891). Also: potency is read from the fitted curve at half-maximal effect; nearly all actives have a fitted effect of over 60% in size. Put shortly:
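Luminescent read-out of luciferin formed by 5 nM human CYP2D6 demethylating 30 uM Luciferin-ME EGE (Km level) over 60 min at room temperature after NADPH regeneration addition. Data normalized to full inhibition by 1.43 uM quinidine.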

A number with no mark means an inactive call. Records with an inconclusive call do not appear. The source made the active and inactive calls. Unless noted, calls follow the shape of the dose curve; as a rule, active = well fitted curve in the direction sought with a large enough effect; inconclusive = small, poorly fitted or top-dose-only effect, or another doubt; inactive = no such curve, though single readings can be large; an effect the other way counts as inactive or inconclusive.

Sequence of Glucocorticoid receptor (Homo sapiens) (P04150 whole entry, looked up, the tested form may be a part): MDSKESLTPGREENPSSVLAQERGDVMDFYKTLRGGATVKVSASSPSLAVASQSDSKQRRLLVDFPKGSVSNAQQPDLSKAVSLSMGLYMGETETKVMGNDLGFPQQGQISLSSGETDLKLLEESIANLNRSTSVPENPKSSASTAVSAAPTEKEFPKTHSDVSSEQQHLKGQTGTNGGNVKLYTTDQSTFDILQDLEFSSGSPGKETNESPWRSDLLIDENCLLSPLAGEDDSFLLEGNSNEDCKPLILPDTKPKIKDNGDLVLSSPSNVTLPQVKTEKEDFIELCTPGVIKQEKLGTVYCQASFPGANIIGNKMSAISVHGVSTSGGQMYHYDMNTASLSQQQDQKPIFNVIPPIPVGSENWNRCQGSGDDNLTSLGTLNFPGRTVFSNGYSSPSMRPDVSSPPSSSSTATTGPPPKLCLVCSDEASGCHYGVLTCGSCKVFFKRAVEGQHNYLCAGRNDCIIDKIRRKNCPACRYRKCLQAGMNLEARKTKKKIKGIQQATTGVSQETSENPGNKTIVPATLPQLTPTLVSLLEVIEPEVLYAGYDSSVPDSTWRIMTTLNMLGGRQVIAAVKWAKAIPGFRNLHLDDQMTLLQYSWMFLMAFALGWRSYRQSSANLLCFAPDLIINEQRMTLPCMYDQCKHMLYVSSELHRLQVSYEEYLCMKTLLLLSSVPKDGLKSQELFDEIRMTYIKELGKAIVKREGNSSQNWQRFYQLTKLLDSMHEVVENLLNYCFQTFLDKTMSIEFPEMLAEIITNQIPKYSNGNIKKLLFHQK
Sequence of Dual specificity protein kinase CLK4 (Homo sapiens) (Q9HAZ1 whole entry, looked up): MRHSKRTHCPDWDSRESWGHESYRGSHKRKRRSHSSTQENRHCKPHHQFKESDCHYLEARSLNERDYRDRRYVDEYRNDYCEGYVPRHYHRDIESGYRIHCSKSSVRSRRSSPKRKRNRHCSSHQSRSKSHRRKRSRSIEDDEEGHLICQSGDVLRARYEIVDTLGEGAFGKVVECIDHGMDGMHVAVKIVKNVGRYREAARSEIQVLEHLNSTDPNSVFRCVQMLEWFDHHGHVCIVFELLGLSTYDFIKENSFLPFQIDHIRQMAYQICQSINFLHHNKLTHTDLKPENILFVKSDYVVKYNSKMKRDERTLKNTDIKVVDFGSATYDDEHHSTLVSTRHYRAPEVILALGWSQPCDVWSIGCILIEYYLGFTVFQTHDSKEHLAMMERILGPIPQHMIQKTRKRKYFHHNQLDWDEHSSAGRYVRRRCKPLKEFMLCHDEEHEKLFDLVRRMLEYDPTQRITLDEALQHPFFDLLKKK
Sequence of Cytochrome P450 1A2 (Homo sapiens) (P05177 whole entry, looked up): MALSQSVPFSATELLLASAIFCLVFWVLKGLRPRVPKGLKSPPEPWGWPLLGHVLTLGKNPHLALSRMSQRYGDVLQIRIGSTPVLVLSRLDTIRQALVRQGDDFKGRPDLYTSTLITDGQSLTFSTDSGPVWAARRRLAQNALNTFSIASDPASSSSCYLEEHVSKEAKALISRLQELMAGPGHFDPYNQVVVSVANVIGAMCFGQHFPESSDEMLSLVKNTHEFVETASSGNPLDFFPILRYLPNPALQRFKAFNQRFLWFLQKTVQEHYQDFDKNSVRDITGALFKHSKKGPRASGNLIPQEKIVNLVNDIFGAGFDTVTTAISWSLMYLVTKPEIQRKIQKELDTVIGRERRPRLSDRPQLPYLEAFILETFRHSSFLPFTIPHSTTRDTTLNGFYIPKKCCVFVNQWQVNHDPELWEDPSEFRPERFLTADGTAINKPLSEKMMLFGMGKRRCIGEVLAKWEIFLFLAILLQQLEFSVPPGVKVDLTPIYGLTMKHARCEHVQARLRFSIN
Sequence of Rap guanine nucleotide exchange factor 3 (Homo sapiens) (O95398 whole entry, looked up): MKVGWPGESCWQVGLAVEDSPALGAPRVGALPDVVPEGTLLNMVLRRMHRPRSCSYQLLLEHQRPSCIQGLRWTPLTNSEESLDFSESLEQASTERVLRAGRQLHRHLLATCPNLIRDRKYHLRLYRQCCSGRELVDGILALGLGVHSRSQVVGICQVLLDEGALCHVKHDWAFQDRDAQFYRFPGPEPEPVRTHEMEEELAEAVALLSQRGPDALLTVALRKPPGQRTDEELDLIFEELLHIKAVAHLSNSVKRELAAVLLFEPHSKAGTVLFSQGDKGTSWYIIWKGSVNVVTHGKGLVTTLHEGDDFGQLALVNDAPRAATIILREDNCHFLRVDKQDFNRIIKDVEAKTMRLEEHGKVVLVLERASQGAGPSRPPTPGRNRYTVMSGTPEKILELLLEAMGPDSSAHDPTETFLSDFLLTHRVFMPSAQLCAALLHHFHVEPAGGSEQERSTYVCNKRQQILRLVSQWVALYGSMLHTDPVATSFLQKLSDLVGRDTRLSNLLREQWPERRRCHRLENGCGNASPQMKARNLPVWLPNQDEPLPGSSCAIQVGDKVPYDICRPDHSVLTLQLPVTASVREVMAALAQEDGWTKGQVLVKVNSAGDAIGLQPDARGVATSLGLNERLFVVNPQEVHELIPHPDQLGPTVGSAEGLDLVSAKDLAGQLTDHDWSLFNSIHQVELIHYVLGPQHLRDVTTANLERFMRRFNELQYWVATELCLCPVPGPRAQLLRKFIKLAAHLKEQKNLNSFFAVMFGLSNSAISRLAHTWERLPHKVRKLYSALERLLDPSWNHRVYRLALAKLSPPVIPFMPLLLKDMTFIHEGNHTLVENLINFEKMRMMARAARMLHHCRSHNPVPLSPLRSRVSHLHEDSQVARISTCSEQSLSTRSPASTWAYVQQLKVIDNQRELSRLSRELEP
Sequence of Cytochrome P450 3A4 (Homo sapiens) (P08684 whole entry, looked up): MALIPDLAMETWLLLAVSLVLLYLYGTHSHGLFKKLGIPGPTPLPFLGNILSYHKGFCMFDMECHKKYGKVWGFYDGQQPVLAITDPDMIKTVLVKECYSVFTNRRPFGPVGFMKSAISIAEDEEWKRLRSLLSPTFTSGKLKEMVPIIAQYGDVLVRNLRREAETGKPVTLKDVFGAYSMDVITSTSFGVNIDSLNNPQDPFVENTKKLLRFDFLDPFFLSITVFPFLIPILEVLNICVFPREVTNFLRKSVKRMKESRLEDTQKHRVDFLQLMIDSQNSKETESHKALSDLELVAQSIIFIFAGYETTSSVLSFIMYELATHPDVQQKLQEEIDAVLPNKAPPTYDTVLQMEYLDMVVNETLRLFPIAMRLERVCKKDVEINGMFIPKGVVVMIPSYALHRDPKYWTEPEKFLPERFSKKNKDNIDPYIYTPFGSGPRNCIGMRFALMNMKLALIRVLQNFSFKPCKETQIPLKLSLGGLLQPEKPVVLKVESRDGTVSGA
Sequence of Rap guanine nucleotide exchange factor 4 (Homo sapiens) (Q8WZA2 whole entry, looked up): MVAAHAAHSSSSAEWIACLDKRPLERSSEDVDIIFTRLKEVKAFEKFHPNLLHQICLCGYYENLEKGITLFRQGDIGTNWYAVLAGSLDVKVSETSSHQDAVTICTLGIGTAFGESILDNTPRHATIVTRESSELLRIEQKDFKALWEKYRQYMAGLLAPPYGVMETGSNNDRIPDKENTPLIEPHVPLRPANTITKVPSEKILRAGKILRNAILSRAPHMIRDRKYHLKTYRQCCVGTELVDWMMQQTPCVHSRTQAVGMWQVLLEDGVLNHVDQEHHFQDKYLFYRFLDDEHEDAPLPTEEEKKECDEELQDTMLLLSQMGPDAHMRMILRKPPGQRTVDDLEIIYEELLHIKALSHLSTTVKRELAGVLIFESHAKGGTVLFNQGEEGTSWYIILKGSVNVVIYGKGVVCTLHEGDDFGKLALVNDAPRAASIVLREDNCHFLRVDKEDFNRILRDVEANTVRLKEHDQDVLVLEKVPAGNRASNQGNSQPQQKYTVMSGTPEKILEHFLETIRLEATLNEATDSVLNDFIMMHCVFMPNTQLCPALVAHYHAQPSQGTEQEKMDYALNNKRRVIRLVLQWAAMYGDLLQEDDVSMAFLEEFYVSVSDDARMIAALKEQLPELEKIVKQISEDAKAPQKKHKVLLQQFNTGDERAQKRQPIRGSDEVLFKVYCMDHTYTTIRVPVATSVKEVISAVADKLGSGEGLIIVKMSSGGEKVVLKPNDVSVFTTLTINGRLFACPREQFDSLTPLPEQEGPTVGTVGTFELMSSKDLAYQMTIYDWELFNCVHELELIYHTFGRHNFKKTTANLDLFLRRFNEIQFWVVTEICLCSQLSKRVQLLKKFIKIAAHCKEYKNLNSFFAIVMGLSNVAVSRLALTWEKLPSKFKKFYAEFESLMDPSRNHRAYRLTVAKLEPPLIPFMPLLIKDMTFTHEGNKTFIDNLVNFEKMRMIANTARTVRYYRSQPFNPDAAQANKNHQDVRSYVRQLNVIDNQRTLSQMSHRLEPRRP
Sequence of Lysosomal acid glucosylceramidase (Homo sapiens) (P04062 whole entry, looked up): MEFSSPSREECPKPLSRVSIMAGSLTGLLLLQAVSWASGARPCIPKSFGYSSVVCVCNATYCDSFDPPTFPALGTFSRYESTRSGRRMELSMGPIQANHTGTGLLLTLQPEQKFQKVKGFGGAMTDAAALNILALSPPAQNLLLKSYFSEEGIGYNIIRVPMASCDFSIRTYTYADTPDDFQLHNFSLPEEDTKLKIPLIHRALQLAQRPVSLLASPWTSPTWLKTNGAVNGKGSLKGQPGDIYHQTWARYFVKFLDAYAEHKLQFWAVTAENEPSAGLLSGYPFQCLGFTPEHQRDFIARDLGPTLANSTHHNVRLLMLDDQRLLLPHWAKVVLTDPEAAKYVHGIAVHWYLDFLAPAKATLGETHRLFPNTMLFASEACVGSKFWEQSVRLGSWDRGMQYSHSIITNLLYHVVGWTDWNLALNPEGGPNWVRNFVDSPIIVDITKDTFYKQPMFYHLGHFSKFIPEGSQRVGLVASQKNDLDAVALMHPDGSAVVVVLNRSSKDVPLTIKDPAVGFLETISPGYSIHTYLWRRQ

Take `CN(C)c1ncc2nc(CCc3ccccc3)c(=O)n(Cc3cccs3)c2n1`: the Potency was greater than 11.4 µM in [1]; 1.58 µM (active) in [3]; greater than 9.22 µM in [6]; greater than 46 µM in assay [7]; 6.31 µM (active) in [10]. In addition, the activity change, negative = inhibition in [2] is 16.2%; in assay [4], -16.3%. Besides, the result in [5] and in assay [9] was inactive. In addition, the Potency entry in assay [8], in assay [11], in assay [12], in assay [13], in [14] and in [15] was “inactive” each time. The Potency result in [16], in [17] and in assay [18] was “inactive” throughout.

Take `COc1ccc(/C=N/N=C2/C(=O)Nc3ccccc32)cc1O`: the Potency result in assay [15], in assay [16] and in assay [18] was “inactive” throughout. Besides, the activation is 6.47% [at 17.1 µM, percent relative to cAMP agonist control] in [17] and 36.3% [at 30.8 µM] in assay [19].

With `COc1ccc(CNc2nc(-c3cccnc3)nc3ccccc23)c(OC)c1`, the results for the Potency in [1] and in assay [6] were greater than 11.4 µM and greater than 46 µM, respectively. The activity change, negative = inhibition was -16.7% in [2] and 6.84% in assay [4]. Also, the call in [5] was inactive. Besides, the Potency entry in [20], in [13], in assay [14], in assay [15], in assay [16] and in [17] was “inactive” throughout. For the same compound, the Potency result in assay [18] is “inactive”.

As for `Cc1cc(Nc2ncc(Cl)cc2Cl)n(-c2ccccc2C)n1`, the Potency entry in assay [15], in [16], in [17] and in [19] was “inactive” each time. Besides, the Potency in [18] is 16.9 µM (active).

For the compound `CN1CCN(c2ncc3nc(CCc4ccccc4)c(=O)n(Cc4cccs4)c3n2)CC1`, the Potency was greater than 11.4 µM in assay [1], 15.8 µM (active) in assay [3], greater than 9.22 µM in assay [6] and greater than 46 µM in assay [7]. The activity change, negative = inhibition was -5.44% in [2] and 4.5% in [4]. Further, the compound was classed as inactive in assay [5] and in assay [9]. Besides, the Potency result in [20], in [15], in [16], in assay [17] and in assay [18] was “inactive” each time.

Regarding `COc1cccc(-c2cncnc2NCc2ccccc2OC)c1`, the activity change, negative = inhibition in assay [2] is -3.02%; in assay [4] it was 6.93%. Also, the Potency in assay [3] was 3.98 µM (active); in [6], greater than 46 µM; in assay [7] it was greater than 46 µM; in assay [21] it was 0.501 µM (active); in assay [22] it was 7.94 µM (active); in assay [10] it was 2 µM (active). For the same compound, the Potency is 14.1 µM (active) in [11], 15.8 µM (active) in assay [12], 14.1 µM (active) in [13] and 44.1 µM (active) in [18]. Besides, the compound was classed as inactive in assay [5] and in assay [9]. The Potency entry in assay [20], in [14], in assay [15], in [16] and in assay [17] was “inactive” each time.
